Pf growth 96h: P. falciparum growth inhibition at 96 hour, primary screen for plastid delayed-death inhibitors | P. falciparum luciferase reporter growth, 96 h | Potency, µM (top dose mostly 28.7 µM), usual class: inhibitors | 6.9% of 320,000 active | AID 504834
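Two parasite generations (96 h, 37 C, 5% CO2) of compound exposure in infected erythrocytes (0.05% parasitemia, 2% hematocrit). Luciferase-reporter P. falciparum; decreased luminescence indicates inhibited growth, aimed at apicoplast-acting delayed death.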
Pf growth 48h: P. falciparum growth inhibition at 48 hours (one generation); P. falciparum luciferase growth in erythrocytes, 48 h; Potency, µM (highest dose often 28.7 µM), usual class: inhibitors; 5.9% of 310,000 active; AID 504832
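A one-generation exposure of luciferase-tagged malaria parasites in RPMI 1640/Albumax erythrocyte culture, 37 C and 5% CO2. Inhibition is inferred from decreased luminescence after adding detection reagent.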
HCV inhibitor: blocks hepatitis C virus; Potency, µM (top dose mostly 41.8 µM), hits mostly inhibitors; Huh7.5.1 HCVcc-Cre infection, luciferase reporter, 44 h; 3.4% of 340,000 active
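Whole-lifecycle infectious HCVcc-Cre system; cells 1,000/well, compound then virus (~0.5 moi) added 4 h after plating, 44 h culture. Luciferase read 15 sec following 15 min substrate incubation, room temp.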
HCMV antiviral: inhibitors of human cytomegalovirus; HFF cells, HCMV-luciferase reporter, 72 h; active compounds read low; activity change, negative = inhibition, % at 57.5 µM; 4.5% of 410,000 active; AID 1259415; in the data active = activity change below about -60%; inconclusive = no clear call, values can overlap the other calls; inactive = above about -39%
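Screen run at 2 compound doses on HFFs infected with reporter HCMV, MOI 1 PFU/cell. Luciferase activity from cell lysates at 72 h post infection gave inhibition relative to buffer-only and Salinomycin wells.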
Large screens that a line does not name were inactive; ! = not active in a repeat. The list is not random: actives were taken first. Their share in the collection is about 13%. Unless noted, calls follow the shape of the dose curve; as a rule, active = well fitted inhibition curve with a large enough effect; inconclusive = small, poorly fitted or top-dose-only effect, or another doubt; inactive = no such curve, though single readings can be large or run the other way.

Oc1ccc(/C=N/Nc2ccnc3cc(Cl)ccc23)c(O)c1	Pf growth 96h 0.37µM, Pf growth 48h 0.59µM, HCV inhibitor 10µM
Clc1ccc(OCCN2CCOCC2)cc1Cl	none (no result: Pf growth 48h)
CC(=O)Nc1cccc2c1C(=O)N(c1cccc(OC(C)=O)c1)C2=O	none
Cc1ccc(-c2nnn(CC(=O)N(CC3CCCO3)C(C(=O)NC3CCCC3)c3ccc(O)cc3)n2)o1 (stereo unspecified)	none
CCOC(=O)Cn1c(CN2CCN(c3ccc(OC)cc3)CC2)nc2c1c(=O)[nH]c(=O)n2C	none (no result: Pf growth 96h, Pf growth 48h, HCV inhibitor)
CCn1c(SCC(=O)N/N=C/C=C\c2ccccc2[N+](=O)[O-])nnc1-c1ccccc1	HCV inhibitor inconclusive
Cc1oc(-c2cc(F)ccc2F)nc1CN1CCN(c2ncnc3ccccc23)CC1	HCV inhibitor 0.56µM, HCMV antiviral -63
N#C/C(=C\c1ccc(C(=O)O)cc1)c1ccccn1	none
CCCC(C(=O)NC1CCCC1)N(C(=O)Cn1nnc(-c2ccc(C)o2)n1)c1ccccc1OC (stereo unspecified)	Pf growth 48h 10.4µM, HCV inhibitor inconclusive (no result: Pf growth 96h)
Cc1cc(C(=O)NC2CCCc3c2cnn3-c2ccccc2F)nc(C)n1 (stereo unspecified)	none (no result: HCV inhibitor)
COC(=O)C1=C(c2ccccc2OCc2ccccc2)C[C@@H]2CC[C@H]1N2C(=O)NCCOc1ccc(OC)cc1	Pf growth 96h 1.3µM, Pf growth 48h 9.3µM, HCV inhibitor inconclusive
CC(=O)Oc1ccc2c3c(c(=O)oc2c1C)CCCC3	none
Cc1cccn2c(=O)cc(CSc3nnc(NC(=O)COc4ccccc4)s3)nc12	Pf growth 96h inconclusive, Pf growth 48h inconclusive (no result: HCV inhibitor)
CC(C)n1c(=O)c(C=Nc2ccc(Cl)cc2)c(O)n(Cc2ccco2)c1=O	Pf growth 96h 1µM, Pf growth 48h 10µM
COC(=O)c1cc2c(cc1NC(=O)c1cnn(-c3ccc(C)cc3)c1-n1cccc1)OCO2	none (no result: Pf growth 96h, Pf growth 48h, HCV inhibitor)
CC(C)n1c(=O)c(C=Nc2ccc(F)cc2)c(O)n(Cc2ccco2)c1=O	Pf growth 96h inconclusive, Pf growth 48h 15µM, HCMV antiviral inconclusive
CCn1cc(C(=O)NCCCOC)c(=O)c2cc(S(=O)(=O)N3CCc4ccccc4C3)ccc21	none (no result: Pf growth 96h, Pf growth 48h, HCV inhibitor)
CCN(CC)C(=O)c1ccc2c(c1)N(Cc1c(F)cccc1Cl)C(=O)c1ccccc1S2	none (no result: Pf growth 96h, Pf growth 48h, HCV inhibitor)
CCOC(=O)c1ccccc1NC(=O)CSc1ncc(CO)n1Cc1ccc(C)cc1	none (no result: Pf growth 96h, Pf growth 48h, HCV inhibitor)
Cc1ccccc1OCCn1c(=N)n(C(C)C)c2ccccc21	HCMV antiviral -69 (no result: Pf growth 96h, Pf growth 48h, HCV inhibitor)
Cc1ccc(C(NC(=O)N2CCOCC2)C(Cl)Cl)cc1F (stereo unspecified)	none
O=c1cc(CSc2ccc(Cl)cc2)nc(-c2ccccn2)[nH]1	Pf growth 96h 1.9µM, Pf growth 48h 2.3µM, HCV inhibitor inconclusive, HCMV antiviral -61
O=C(Nc1nnc(-c2ccccc2SCc2ccccc2F)s1)Nc1ccccc1F	HCMV antiviral -60.5 (no result: Pf growth 48h)
O=c1cc(CSc2ccccc2)nc(-c2ccccc2)[nH]1	HCMV antiviral -105
COc1ccc(OCC(=O)Nc2ccc3c(c2)nc(CCN2CCOCC2)n3C)cc1	Pf growth 48h inconclusive
CCc1ccc(CNC(=O)c2cnc3sc(N4CCOCC4)nn3c2=O)cc1	none (no result: Pf growth 96h, Pf growth 48h, HCV inhibitor)
C/C(=N\NC(=O)c1ccc(CN2CCc3ccccc3C2)cc1)c1ccccc1O	Pf growth 48h inconclusive, HCV inhibitor 5.6µM, HCMV antiviral -96
CCOC(=O)c1cccc(NC(=O)C2CCN(S(=O)(=O)c3c(C)noc3/C=C/c3ccc(C)cc3)CC2)c1	none (no result: Pf growth 96h, Pf growth 48h, HCV inhibitor)
COCCN1C(=O)/C(=C2/C(=O)N(CC(=O)Nc3ccccc3Cl)c3ccccc32)SC1=S	Pf growth 96h inconclusive, Pf growth 48h inconclusive (no result: HCV inhibitor)
COc1cccc(NC(=O)CCc2c(C)nc3c4cccnc4nn3c2C)c1	none (no result: Pf growth 96h, Pf growth 48h, HCV inhibitor)
CCN(CC)c1nc2c(S(=O)(=O)c3ccc(C)cc3)nnn2c2ccsc12	none (no result: Pf growth 96h, Pf growth 48h, HCV inhibitor)
CCCCN1C(=O)/C(=C2/Sc3ccc(OC)cc3N2CC)SC1=S	Pf growth 96h 9.28µM (no result: HCMV antiviral)
Cc1ccccc1OCC(O)CN1CCCCC1 (stereo unspecified)	none
COc1cc([N+](=O)[O-])ccc1NC(=O)Nc1nc2c(s1)CCCC2	Pf growth 48h 1.5µM
COC(=O)C1=C(c2cccc3c2S(=O)(=O)c2ccccc2-3)C[C@@H]2CC[C@H]1N2C(=O)N1CCOCC1	Pf growth 96h 6.57µM, Pf growth 48h 10.4µM
COc1ccc2nc(N3C(=O)CC(C(C)c4ccccc4)C3=O)sc2c1 (stereo unspecified)	Pf growth 96h 3.7µM, HCMV antiviral inconclusive
O=C(Nc1ccc(S(=O)(=O)N2CCOCC2)cc1)c1ccc(CN2CCc3ccccc3C2)cc1	Pf growth 48h 12µM, HCV inhibitor inconclusive (no result: HCMV antiviral)
C/C=C(\C)C(=O)OC1[C@H](OC(C)=O)C2(CO)C(CC1(C)C)C1=CCC3C4(C)CCC(O[C@@H]5O[C@H](C(=O)O)[C@@H](O[C@@H]6O[C@H](CO)[C@@H](O)[C@H](O)[C@H]6O)[C@H](O)[C@H]5O[C@H]5O[C@H](CO)[C@@H](O)[C@H](O)[C@H]5O)[C@](C)(CO)C4CCC3(C)[C@]1(C)C[C@H]2O (stereo partly specified)	HCV inhibitor 3.2µM (no result: Pf growth 96h, Pf growth 48h, HCMV antiviral)
CCCN(CCC)CCCNC(=O)c1cn(CC)c2ccc(S(=O)(=O)N3CCc4ccccc4C3)cc2c1=O	Pf growth 96h inconclusive, HCV inhibitor inconclusive, HCMV antiviral -82!
CCc1ccc(NC(=O)C2CCN(S(=O)(=O)c3ccc4c(c3)NC(=O)C(C)S4)CC2)cc1 (stereo unspecified)	Pf growth 96h inconclusive, Pf growth 48h inconclusive, HCV inhibitor 8.9µM, HCMV antiviral -97
COc1ccc(-c2cnc3c(NC=O)cc(-c4ccccc4OC)cn23)cc1OC	HCMV antiviral -79.7 (no result: Pf growth 96h, Pf growth 48h, HCV inhibitor)
Cc1nnc2n(-c3ccccc3)c(=O)c3c4c(sc3n12)COC(C)(C)C4	none
O=C(CSc1cc(Cl)ccc1Cl)NCC1CCCO1 (stereo unspecified)	Pf growth 96h 10.4µM
Cc1cc(-c2nnc(CCC(=O)NC(C)c3ccccc3Cl)o2)no1 (stereo unspecified)	none
CCOC(=O)c1ccc(NC(=O)CC2C(=O)N(c3ccc(F)cc3)C(=O)N2CCC(C)C)cc1 (stereo unspecified)	Pf growth 96h 5.9µM (no result: Pf growth 48h)
C=C(C)COc1ccc2c(C)c(CCC(=O)N3C[C@H]4C[C@@H](C3)c3cccc(=O)n3C4)c(=O)oc2c1	Pf growth 96h 2.6µM, Pf growth 48h inconclusive, HCMV antiviral inconclusive
Cc1cccc(NC(=O)CSc2nc3nc4c(cc3c(=O)n2-c2ccccc2)CCCC4)c1	Pf growth 96h 2.9µM, Pf growth 48h 5.2µM, HCV inhibitor inconclusive
Cc1ccccc1Cn1c2ccccc2c2cnn(CC(=O)NCc3cccc(Cl)c3)c(=O)c21	HCMV antiviral -78 (no result: Pf growth 96h, Pf growth 48h, HCV inhibitor)
CCn1cc(C(=O)NCCCN(CC(C)C)CC(C)C)c(=O)c2cc(S(=O)(=O)N3CCc4ccccc4C3)ccc21	none (no result: Pf growth 96h, Pf growth 48h, HCV inhibitor)
O=C(CSc1nc2nc3c(cc2c(=O)n1-c1ccccc1)CCCC3)Nc1cccc2ccccc12	Pf growth 96h 5.9µM, Pf growth 48h 5.9µM, HCV inhibitor inconclusive
CC(C)CC(=O)Nc1ccc2c(c1)nc(CCN1CCCCC1)n2C	Pf growth 96h 13.1µM, Pf growth 48h inconclusive

Screening results from PubChem BioAssay.
